Test results published in PubChem BioAssay (EPA / NIEHS).
“And” between values parts separate entries of the source, which are not always exact repeats. Identical values can stand only once. Inconclusive results are not listed. The source made the active and inactive calls. How the source made its calls, unless noted: active means hit-call score of the fitted dose curve at least 0.9, where 1 is the maximum; inconclusive means response in the unintended direction; inactive means score below 0.9.

Assays:
[1] = TOX21_p53_BLA_p4_viability: Viability Assessment in the Tox21 HCT-116 p53 Agonism Beta-lactamase Assay, Phase 4 (AID 2283597);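 further: hits lower the luminescence signal meaning cytotoxicity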
Outline: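 Luminescent ATP readout (CellTiter-Glo, 30 min, room temperature) in the same wells as the p53 bla ratio. HCT116 cells were treated for 16 h at 37C with DMSO-dissolved compounds.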

[2] = target: Cellular tumor antigen p53 (Homo sapiens) (UniProt P04637); assay: TOX21_p53_BLA_p5_ratio: Tox21 HCT-116 p53 Agonism Beta-lactamase Assay, Ratio, Phase 5 (AID 2283599)
Outline: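 Beta-lactamase reporter ratio (blue 460 nm over green 530 nm, 405 nm excitation) after 2 h CCF4-AM loading, in HCT-116 cells exposed 16 h at 37 C to compounds pinned at 217-fold dilution. Increases relative to DMSO baseline scored.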

[3] = TOX21_p53_BLA_p5_viability: Viability Assessment in the Tox21 HCT-116 p53 Agonism Beta-lactamase Assay, Phase 5 (AID 2283600)
Outline: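 Seeded cells (4000/well) settle 5 h before compound addition. Plates then incubate 16 h at 37C, receive FRET substrate for 2 h, and finally CellTiter-Glo, with luminescence measured after a 30 min room-temperature incubation.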

[4] = target: Cellular tumor antigen p53 (Homo sapiens) (UniProt P04637); assay: TOX21_p53_BLA_p4_ratio: Tox21 HCT-116 p53 Agonism Beta-lactamase Assay, Ratio, Phase 4 (AID 2283601)
Outline: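 Signal is the blue/green (460nm/530nm) ratio of cleaved versus uncleaved CCF4-AM substrate, read after 2 h substrate loading. Cells were HCT116 carrying the p53-responsive beta-lactamase reporter, dosed 16 h at 37C, 5% CO2; CellTiter-Glo measured in parallel.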

[5] = Tanguay_ZF_120hpf_MORT_legacy: (Legacy) Oregon State University Tanguay Lab 120 Hour Post-fertilization zebrafish Assay for Mortality (AID 2283633);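 on AC50: fitted as increase in binary mortality versus DMSO negative control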
Outline: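 Single dechorionated Tropical 5D embryos were held with test chemical (0.64% DMSO final) from 6 to 120 hpf at 28C under foil. Deaths at 24 or 120 hpf were recorded as binary calls, analysed for increase over DMSO controls.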

[6] = Tanguay_ZF_120hpf_YSE_legacy: (Legacy) Oregon State University Tanguay Lab 120 Hour Post-fertilization zebrafish Assay for Yolk Sac Edema (AID 2283634);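 on AC50: actives raise the incidence of yolk sac edema above the DMSO baseline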
Outline: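 Single dechorionated embryos were held in sealed plates at 28C with test chemical (0.64% DMSO final) from 6 hpf until 120 hpf. Edema of the yolk sac was then recorded as a binary endpoint; non-mortality endpoints were skipped for dead embryos.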

[7] = Tanguay_ZF_120hpf_EYE_legacy: (Legacy) Oregon State University Tanguay Lab 120 Hour Post-fertilization zebrafish Assay for Eye Malformation (AID 2283636)
Outline: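 Read-out is binary presence or absence of eye malformation, scored by brightfield microscopy at 120 hpf. Single larvae were exposed from 6 hpf in embryo medium containing 0.64% DMSO, with DMSO as baseline.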

[8] = Tanguay_ZF_120hpf_SNOU_legacy: (Legacy) Oregon State University Tanguay Lab 120 Hour Post-fertilization zebrafish Assay for Snout Malformation (AID 2283637)
Outline: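 Snout malformation read as a yes/no call on brightfield images of 120 hpf larvae (Tropical 5D strain). Static exposure began at 6 hpf on dechorionated embryos in 0.64% DMSO, with gain of signal analysed versus DMSO controls.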

[9] = Tanguay_ZF_120hpf_JAW_legacy: (Legacy) Oregon State University Tanguay Lab 120 Hour Post-fertilization zebrafish Assay for Jaw Malformation (AID 2283638)
Outline: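 Wild-type 5D embryos, chorion removed at 4 hpf, dosed singly from 6 hpf; 28C static, sealed, foil-covered, to 120 hpf. Endpoint: jaw defect yes/no (brightfield); mortality excludes scoring.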

[10] = Tanguay_ZF_120hpf_OTIC_legacy: (Legacy) Oregon State University Tanguay Lab 120 Hour Post-fertilization zebrafish Assay for Otic Vesicle Malformation (AID 2283639)
Outline: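 Embryos from 5D wild-type adults exposed in plates; DMSO 0.64% v/v final. Sealed, light-protected, 28C, static to 120 hpf. Otic vesicle malformation recorded as binary endpoint; gain-of-signal fitted vs DMSO.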

[11] = Tanguay_ZF_120hpf_PFIN_legacy: (Legacy) Oregon State University Tanguay Lab 120 Hour Post-fertilization zebrafish Assay for Pectoral Fin Malformation (AID 2283648);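 further: each larva judged yes or no for fin defect by brightfield with dead larvae skipped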
Outline: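 5D WT zebrafish; pronase dechorionation 4 hpf; 1 embryo/well at 6 hpf; static exposure to 120 hpf, 28C, sealed, foil-covered; final DMSO 0.64% v/v; 5 uM trimethyltin chloride positive control; fin defect scored yes/no.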

[12] = Tanguay_ZF_120hpf_CFIN_legacy: (Legacy) Oregon State University Tanguay Lab 120 Hour Post-fertilization zebrafish Assay for Caudal Fin Malformation (AID 2283649)
Outline: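 Single dechorionated 5D wild-type embryos are dosed at 6 hpf (final DMSO 0.64%) and held statically at 28C. Caudal fin malformation is recorded as present or absent at 120 hpf under brightfield, excluding dead embryos.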

[13] = Tanguay_ZF_120hpf_PIG_legacy: (Legacy) Oregon State University Tanguay Lab 120 Hour Post-fertilization zebrafish Assay for Pigmentation Malformation (AID 2283650);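 further: dechorionated Tropical 5D zebrafish embryos exposed singly from 6 to 120 hpf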
Outline: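 Pronase dechorionation at 4 hpf; embryos plated at 6 hpf, one per well; static exposure, sealed and foil-covered, 28C, to 120 hpf; pigmentation read by brightfield, binary; DMSO 0.64% baseline, 5uM trimethyltin chloride positive control.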

[14] = Tanguay_ZF_120hpf_CIRC_legacy: (Legacy) Oregon State University Tanguay Lab 120 Hour Post-fertilization zebrafish Assay for Circulatory Malformation (AID 2283651)
Outline: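 Read-out: presence or absence of circulatory malformation at 120 hpf, scored by brightfield microscopy, fitted in the gain-of-signal direction against DMSO baseline. Wild-type 5D larvae were exposed from 6 hpf after enzymatic chorion removal.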

[15] = Tanguay_ZF_120hpf_PE_legacy: (Legacy) Oregon State University Tanguay Lab 120 Hour Post-fertilization zebrafish Assay for Pericardial Edema (AID 2283640);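 on AC50: potency for increased incidence of pericardial edema versus DMSO baseline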
Outline: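 Zebrafish larvae are exposed from early development to 120 hpf at 28C, with 0.64% DMSO final. Each surviving larva receives a yes/no pericardial edema call by brightfield imaging, analysed relative to the DMSO baseline.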

[16] = Tanguay_ZF_120hpf_BRAI_legacy: (Legacy) Oregon State University Tanguay Lab 120 Hour Post-fertilization zebrafish Assay for Brain Malformation (AID 2283641)
Outline: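 Static exposure of staged wild-type embryos until 120 hpf, kept at 28C with light excluded and final DMSO of 0.64% (vol/vol). Presence or absence of brain malformation was noted under brightfield; mortality precluded scoring.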

[17] = Tanguay_ZF_120hpf_SOMI_legacy: (Legacy) Oregon State University Tanguay Lab 120 Hour Post-fertilization zebrafish Assay for Somite Malformation (AID 2283647)
Outline: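 Somitogenesis defects are recorded as binary calls in whole larvae at 120 hpf after continuous static chemical exposure starting at 6 hpf in dechorionated 5D embryos. DMSO serves as negative control and baseline.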

[18] = Tanguay_ZF_120hpf_AXIS_legacy: (Legacy) Oregon State University Tanguay Lab 120 Hour Post-fertilization zebrafish Assay for Body Axis Malformation (AID 2283635)
Outline: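 Each dechorionated embryo was exposed alone from 6 hpf, with DMSO at 0.64% (vol/vol) and trimethyltin chloride 5 uM as positive control. Axis malformation was recorded at 120 hpf unless the embryo had died.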

[19] = read-out: kallikrein-3 (KLK3), KLK3 (gene 354); assay: LTEA_HepaRG_KLK3: Life Technologies and Expression Analysis (LTEA) Assay for kallikrein-3 (KLK3) using HepaRG (AID 2283652; active means hit-call score of the fitted dose curve at least 0.9, where 1 is the maximum; inactive means score below 0.9); details: mRNA level, 48 h; actives raise or lower the signal
Outline: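 Differentiated human HepaRG cells in serum-free induction medium exposed 48 h in duplicate, eight-point half-log series from 100 uM in 0.5% DMSO. KLK3 mRNA by qRT-PCR, normalised to ACTB, GAPDH, POLR2A; bidirectional fit versus DMSO.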

[20] = read-out: solute carrier (SLC22A6), SLC22A6 (gene 9356); assay: LTEA_HepaRG_SLC22A6: Life Technologies and Expression Analysis (LTEA) Assay for solute carrier (SLC22A6) using HepaRG (AID 2283653; active means hit-call score of the fitted dose curve at least 0.9, where 1 is the maximum; inactive means score below 0.9); details: mRNA level, 48 h; actives raise or lower the signal
Outline: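 Gene-expression endpoint in HepaRG hepatic cells: duplicate 8-point concentration-response, highest 100 uM, 48 h treatment in serum-free medium with 0.5% DMSO. SLC22A6 expression measured by qRT-PCR, normalised to ACTB/GAPDH/POLR2A.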

Cellular tumor antigen p53 (Homo sapiens), sequence (P04637 whole entry, looked up): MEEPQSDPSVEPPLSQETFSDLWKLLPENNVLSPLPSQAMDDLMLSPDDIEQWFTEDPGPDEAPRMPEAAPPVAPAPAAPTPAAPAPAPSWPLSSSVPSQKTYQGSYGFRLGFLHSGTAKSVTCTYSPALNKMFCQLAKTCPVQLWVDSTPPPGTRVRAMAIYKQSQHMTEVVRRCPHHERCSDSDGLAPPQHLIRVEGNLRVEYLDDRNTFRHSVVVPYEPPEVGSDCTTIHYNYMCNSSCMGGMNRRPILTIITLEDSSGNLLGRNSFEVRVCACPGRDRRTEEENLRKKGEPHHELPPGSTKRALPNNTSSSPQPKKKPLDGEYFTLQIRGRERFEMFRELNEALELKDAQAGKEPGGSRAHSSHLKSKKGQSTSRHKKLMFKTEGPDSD

## CC(=O)S[C@@H]1CC2=CC(=O)CC[C@]2(C)[C@H]2CC[C@@]3(C)[C@@H](CC[C@@]34CCC(=O)O4)[C@H]12
[1]
  outcome: inactive
[2]
  outcome: inactive
[3]
  outcome: inactive
[4]
  outcome: inactive
[5]
  outcome: inactive
[6]
  outcome: inactive
[7]
  outcome: inactive
[8]
  outcome: inactive
[9]
  outcome: inactive
[10]
  outcome: inactive
[11]
  outcome: inactive
[12]
  outcome: inactive
[13]
  outcome: inactive
[14]
  outcome: inactive

## CCCCC(CC)CN1C(=O)C2C3C=CC(C3)C2C1=O (stereo unspecified)
[1]
  AC50: 73.3 µM (active)
[2]
  outcome: inactive
[3]
  outcome: inactive
[4]
  outcome: inactive
[5]
  outcome: inactive
[6]
  outcome: inactive
[7]
  outcome: inactive
[8]
  outcome: inactive
[9]
  outcome: inactive
[10]
  outcome: inactive
[15]
  outcome: inactive
[16]
  outcome: inactive
[17]
  outcome: inactive
[11]
  outcome: inactive
[12]
  outcome: inactive
[13]
  outcome: inactive

## O=C(c1ccccc1)C1CCCCC1
[5]
  outcome: inactive
[6]
  outcome: inactive
[8]
  outcome: inactive
[9]
  outcome: inactive
[10]
  outcome: inactive
[15]
  outcome: inactive
[16]
  outcome: inactive
[17]
  outcome: inactive
[11]
  outcome: inactive
[12]
  outcome: inactive
[13]
  outcome: inactive
[14]
  outcome: inactive

## CCCCOC(=O)[C@@H](C)Oc1ccc(Oc2ccc(C(F)(F)F)cn2)cc1
[3]
  outcome: inactive
[4]
  outcome: inactive
[5]
  outcome: inactive
[6]
  outcome: inactive
[8]
  outcome: inactive
[10]
  outcome: inactive
[15]
  outcome: inactive
[16]
  outcome: inactive
[17]
  outcome: inactive
[11]
  outcome: inactive

## CCOC(=O)C(C)Oc1ccc(Oc2nc3ccc(Cl)cc3o2)cc1 (stereo unspecified)
[2]
  outcome: inactive
[3]
  outcome: inactive
[5]
  outcome: inactive
[6]
  outcome: inactive
[18]
  outcome: inactive
[8]
  outcome: inactive
[9]
  outcome: inactive
[10]
  outcome: inactive
[15]
  outcome: inactive
[16]
  outcome: inactive
[17]
  outcome: inactive
[11]
  outcome: inactive
[13]
  outcome: inactive
[14]
  outcome: inactive

## CCC(C)OC(=O)N1CCCCC1CCO (stereo unspecified)
[1]
  outcome: inactive
[3]
  outcome: inactive
[4]
  outcome: inactive
[5]
  outcome: inactive
[6]
  outcome: inactive
[8]
  outcome: inactive
[9]
  outcome: inactive
[10]
  outcome: inactive
[15]
  outcome: inactive
[16]
  outcome: inactive
[17]
  outcome: inactive
[11]
  outcome: inactive
[13]
  outcome: inactive
[14]
  outcome: inactive

## OB(O)O
[1]
  outcome: inactive
[2]
  outcome: inactive
[4]
  outcome: inactive
[5]
  outcome: inactive
[6]
  outcome: inactive
[8]
  outcome: inactive
[9]
  outcome: inactive
[15]
  outcome: inactive
[16]
  outcome: inactive
[17]
  outcome: inactive
[11]
  outcome: inactive
[12]
  outcome: inactive
[13]
  outcome: inactive
[14]
  outcome: inactive

## CCOC(=O)COc1cc(-n2ncc(C(F)(F)F)c(C)c2=O)c(F)cc1Cl
[1]
  outcome: inactive
[4]
  outcome: inactive
[5]
  outcome: inactive
[6]
  outcome: inactive
[8]
  outcome: inactive
[10]
  outcome: inactive
[15]
  outcome: inactive
[17]
  outcome: inactive
[11]
  outcome: inactive
[12]
  outcome: inactive
[13]
  outcome: inactive
[14]
  outcome: inactive

## O=C(c1ccc(O)cc1O)c1ccc(O)cc1O
[2]
  AC50: 76.4 µM (active) and 74.5 µM (active)
[4]
  outcome: inactive
[5]
  outcome: inactive
[6]
  outcome: inactive
[18]
  outcome: inactive
[8]
  outcome: inactive
[9]
  outcome: inactive
[10]
  outcome: inactive
[15]
  outcome: inactive
[16]
  outcome: inactive
[17]
  outcome: inactive
[11]
  outcome: inactive
[12]
  outcome: inactive
[14]
  outcome: inactive

## S=C([S-])NCCNC(=S)[S-].[Mn+2]
[5]
  outcome: inactive
[6]
  outcome: inactive
[8]
  outcome: inactive
[9]
  outcome: inactive
[10]
  outcome: inactive
[15]
  outcome: inactive
[16]
  outcome: inactive
[17]
  outcome: inactive
[11]
  outcome: inactive
[12]
  outcome: inactive
[13]
  outcome: inactive
[14]
  outcome: inactive
[19]
  outcome: inactive
[20]
  outcome: inactive

## CCCOC(=O)NCCCN(C)C
[2]
  outcome: inactive
[3]
  outcome: inactive
[4]
  outcome: inactive
[5]
  outcome: inactive
[6]
  outcome: inactive
[9]
  outcome: inactive
[15]
  outcome: inactive
[16]
  outcome: inactive
[17]
  outcome: inactive
[11]
  outcome: inactive
[12]
  outcome: inactive
[13]
  outcome: inactive
[14]
  outcome: inactive

## COCCO
[2]
  outcome: inactive
[3]
  outcome: inactive
[5]
  outcome: inactive
[8]
  outcome: inactive
[9]
  outcome: inactive
[10]
  outcome: inactive
[15]
  outcome: inactive
[17]
  outcome: inactive
[11]
  outcome: inactive
[12]
  outcome: inactive
[13]
  outcome: inactive
[14]
  outcome: inactive
[20]
  outcome: inactive

## CCCCOCCOCCOCc1cc2c(cc1CCC)OCO2
[5]
  AC50: 5.13 µM (active)
[6]
  AC50: 28.3 µM (active)
[8]
  AC50: 7.01 µM (active)
[9]
  outcome: inactive
[10]
  outcome: inactive
[15]
  AC50: 26.2 µM (active)
[16]
  outcome: inactive
[17]
  outcome: inactive
[11]
  outcome: inactive
[12]
  AC50: 10.7 µM (active)
[13]
  outcome: inactive
[14]
  outcome: inactive
[19]
  outcome: inactive
[20]
  outcome: inactive

## COC(=O)CSc1cc(N=c2sc(=O)n3n2CCCC3)c(F)cc1Cl
[1]
  outcome: inactive
[3]
  outcome: inactive
[5]
  outcome: inactive
[6]
  outcome: inactive
[7]
  outcome: inactive
[8]
  outcome: inactive
[9]
  outcome: inactive
[15]
  outcome: inactive
[16]
  outcome: inactive
[11]
  outcome: inactive
[13]
  outcome: inactive
[14]
  outcome: inactive
